Results: the supplement of paper PMC10515830
Counter-ions that a name gives are not always drawn.

Tests used:
Conditions in all cases: 10 µM; exposure time 6 h
[1] = tested on: Danio rerio larvae (5 dpf); test: difference in excitability vs DMSO (percentage points); higher = more excitable than DMSO
In short: (§1)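 Wild-type 5 dpf zebrafish larvae in 96-well plates were given 100 µL egg water containing library compound at 10 µM final for 6 h. After 3 h of exposure, plates at 28.5 ℃ were photographed every 6 s during a 3-h programme of moving lines and 100 ms, 400Hz tones. Z-LaP Tracker (a DeepLabCut model) quantified each behaviour, averaged over 48 larvae per compound. Values are the compound mean minus the DMSO-vehicle control, in percentage points.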

[2] = tested on: Danio rerio larvae (5 dpf); test: difference in startle response vs DMSO (percentage points); higher = stronger startle than DMSO
In short: as §1

[3] = tested on: Danio rerio larvae (5 dpf); test: difference in activity during first hour vs DMSO (percentage points); higher = more activity than DMSO
In short: as §1

[4] = tested on: Danio rerio larvae (5 dpf); test: difference in habituation to acoustic stimuli vs DMSO (percentage points); higher = more habituation than DMSO
In short: as §1

[5] = tested on: Danio rerio larvae (5 dpf); test: difference in combined optomotor response to red, green and blue moving lines vs DMSO (percentage points); higher = stronger optomotor response than DMSO
In short: as §1

Row | Structure (SMILES) | difference in excitability [1] | difference in startle response [2] | difference in activity during first hour [3] | difference in habituation to acoustic stimuli [4] | difference [5]
1 | Cn1cnc([N+](=O)[O-])c1Sc1ncnc2[nH]cnc12 [Azathioprine] | -3.13 | 3.25 | -3.18 | 4.62 | 1.19
2 | O=C(O[C@@H]1C[C@@H]2C[C@H]3C[C@H](C1)N2CC3=O)c1c[nH]c2ccccc12 [Dolasetron] | 10.9 | -3.55 | 2.6 | 7.35 | 6.71
3 | CC1(C)O[C@@H]2C[C@H]3[C@@H]4C[C@H](F)C5=CC(=O)CC[C@]5(C)[C@H]4[C@@H](O)C[C@]3(C)[C@]2(C(=O)CO)O1 [Flurandrenolide] | 7.97 | 0.156 | 1.93 | 0.924 | 5.73
4 | CN(C)C(=O)N[C@H]1CC[C@H](CCN2CCN(c3cccc(Cl)c3Cl)CC2)CC1 [Cariprazine (hydrochloride)] | 11.3 | -2.66 | -2.12 | -3.39 | -1.22
5 | CCCCC[C@](C)(O)/C=C/[C@@H]1[C@@H](C/C=C\CCCC(=O)O)[C@@H](O)C[C@H]1O [15(S)-15-methyl Prostaglandin F2α] | 1.12 | 0.545 | 22.8 | 1.43 | 5.47
6 | C[C@H](CCC(=O)O)[C@H]1CC[C@H]2[C@@H]3[C@H](O)C[C@@H]4C[C@H](O)CC[C@]4(C)[C@H]3C[C@H](O)[C@]12C [Cholic Acid] | -2.04 | 2.75 | 8.68 | 3.98 | -1.08
7 | Clc1ccc(C(Cn2ccnc2)OCc2csc3c(Cl)cccc23)c(Cl)c1 (stereo not given) [Sertaconazole (nitrate)] | 4.31 | -8.13 | -18.2 | -10 | -11.3
8 | Oc1ccc(C2CNCCc3c2cc(O)c(O)c3Cl)cc1 (stereo not given) [Fenoldopam (mesylate)] | 9.9 | -2.3 | 4.74 | -1.52 | -1.12
9 | CO[C@@H]1[C@H](N(C)C(=O)c2ccccc2)C[C@H]2O[C@]1(C)n1c3ccccc3c3c4c(c5c6ccccc6n2c5c31)C(=O)NC4 | -5.3 | -4.96 | 4.11 | 8.1 | 0.314
10 | CCCc1c2oc(C(=O)O)cc(=O)c2cc2c(=O)cc(C(=O)O)n(CC)c12 [Nedocromil (sodium salt)] | -1.27 | 3.78 | -6.98 | 7.47 | -2.49
11 | CC(S)C(=O)NCC(=O)O (stereo not given) [Tiopronin] | 1.71 | -1.91 | 3.62 | -3.05 | 3.9
12 | CC(C)(C)NC[C@H](O)COc1cccc2c1CCCC2=O [Levobunolol (hydrochloride)] | 5.55 | 1.6 | 12.7 | -1.95 | 5.62
13 | CNCCC(Oc1ccc(C(F)(F)F)cc1)c1ccccc1 (stereo not given) [Fluoxetine (hydrochloride)] | 2.79 | -8.12 | -19.3 | -5.89 | -6.12
14 | CN(C)C(=O)c1cc2cnc(Nc3ccc(N4CCNCC4)cn3)nc2n1C1CCCC1 | 10.3 | -7.97 | 2.64 | -2.12 | 0.1
15 | CCOC(=O)O[C@]1(C(=O)COC(=O)CC)CC[C@H]2[C@@H]3CCC4=CC(=O)C=C[C@]4(C)[C@H]3[C@@H](O)C[C@@]21C [Prednicarbate] | 10.3 | 3.6 | -2.36 | -0.38 | -0.877
16 | CN(C)CCOc1ccc(/C(=C(/CCCl)c2ccccc2)c2ccccc2)cc1 [Toremifene (citrate)] | 4.69 | -6.57 | 9.64 | -7.15 | -13.3
17 | Nc1nc(-n2cc(C(=O)O)c(=O)c3cc(F)c(N4CC(O)C4)c(Cl)c32)c(F)cc1F [Delafloxacin] | 14.4 | 12.8 | -8.49 | 7.81 | 9.67
18 | O=S(=O)(O)CCS [Mesna] | -4.43 | 2.29 | 12.8 | -1.88 | 6.5
19 | N#CC[C@H](C1CCCC1)n1cc(-c2ncnc3[nH]ccc23)cn1 [Ruxolitinib (phosphate)] | -1.61 | 4.35 | 6.14 | -4.72 | 17.9
20 | Clc1ccc(CSC(Cn2ccnc2)c2ccc(Cl)cc2Cl)cc1 (stereo not given) [Sulconazole (nitrate)] | 11.3 | -12.7 | -17.2 | -12 | -16.4
21 | COc1ccc(Cl)cc1C(=O)NCCc1ccc(S(=O)(=O)NC(=O)NC2CCCCC2)cc1 [Glyburide (potassium salt)] | 9.95 | 5.16 | 10.9 | -3.8 | 7.83
22 | NC(=O)OCC(COC(N)=O)c1ccccc1 [Felbamate] | -5.58 | 2.01 | 9.63 | -0.648 | 2.98
23 | NC(=O)C(c1ccccc1)(c1ccccc1)[C@@H]1CCN(CCc2ccc3c(c2)CCO3)C1 [Darifenacin (hydrobromide)] | 15.5 | -9.95 | -4.6 | -3.27 | -6.74

Row | Structure (SMILES) | difference in excitability [1] | difference in startle response [2] | difference in activity during first hour [3] | difference in habituation to acoustic stimuli [4] | difference [5]
24 | CN(C)CCCN1c2ccccc2CCc2ccccc21 [Imipramine (hydrochloride)] | 14.5 | -8.78 | -16.4 | -11.2 | -6.91
25 | Fc1ccc([C@@H]2CCNC[C@H]2COc2ccc3c(c2)OCO3)cc1 [Paroxetine (hydrochloride)] | 11 | -3.61 | -22.3 | -3.35 | -11.4
26 | COc1cccc2c1C(=O)c1c(O)c3c(c(O)c1C2=O)C[C@@](O)(C(=O)CO)C[C@@H]3O[C@H]1C[C@H](N)[C@H](O)[C@H](C)O1 [Doxorubicin (hydrochloride)] | 6.65 | 3.55 | -7.11 | 6.05 | -4.42
27 | CCN(CC)CC(=O)Nc1c(C)cccc1C [Lidocaine] | 4.55 | -4.05 | 10.3 | -4.04 | 1.72
28 | COCCOC(=O)C1=C(C)NC(C)=C(C(=O)OC(C)C)C1c1cccc([N+](=O)[O-])c1 (stereo not given) [Nimodipine] | 7.48 | -6.36 | 11.8 | -10.8 | -14.5
29 | Cc1ccnc2c1NC(=O)c1cccnc1N2C1CC1 [Nevirapine] | 0.772 | 3.61 | -2.89 | -2.11 | -3.5
30 | COc1ccc(CC(C)(C)NC[C@H](O)c2cc(O)cc3c2OCC(=O)N3)cc1 [Olodaterol] | 10.9 | -5.93 | 11.8 | -9.87 | 3.03
31 | Nc1ncn([C@H]2C[C@H](O)[C@@H](CO)O2)c(=O)n1 [Decitabine] | -2.79 | -4.56 | -0.853 | 0.137 | 4.38
32 | CC1(C)C[C@@H]1C(=O)N/C(=C\CCCCSC[C@H](N)C(=O)O)C(=O)O [Cilastatin] | -5.97 | 11.7 | 15 | -6.5 | 10.5
33 | COC(=O)C1=C(C)NC(C)=C(C(=O)OC)C1c1ccccc1[N+](=O)[O-] [Nifedipine] | 8.58 | -1.47 | -4.95 | 0.749 | 12.1
34 | CCCCCCCN(CC)CCCC(O)c1ccc(NS(C)(=O)=O)cc1 (racemic) [(±)-Ibutilide (hemifumarate)] | 17.7 | 1.14 | -7.19 | 6.3 | -6.18
35 | CC(C)(C#N)c1cc(Cn2cncn2)cc(C(C)(C)C#N)c1 [Anastrozole] | 1.93 | -2.98 | -4.84 | -5.36 | 7.09
36 | CCC(=O)O[C@]1(C(=O)CCl)[C@@H](C)C[C@H]2[C@@H]3CCC4=CC(=O)C=C[C@]4(C)[C@@]3(F)[C@@H](O)C[C@@]21C [Clobetasol Propionate] | 2.04 | -8.98 | 19.3 | 0.438 | 4.92
37 | CC(=O)Oc1c(C)cc(OCC(O)CNC(C)C)c(C)c1C (stereo not given) [Metipranolol (hydrochloride)] | 1.28 | 4.21 | -3.92 | 5.42 | 0.513
38 | Cc1onc(-c2c(Cl)cccc2Cl)c1C(=O)N[C@@H]1C(=O)N2[C@@H]1SC(C)(C)[C@@H]2C(=O)O [Dicloxacillin (sodium salt hydrate)] | 9.09 | -2.02 | 8.63 | -4 | 0.484
39 | CCO/N=C(\C(=O)N[C@@H]1C(=O)N2C(C(=O)[O-])=C(Sc3nc(-c4cc[n+](C)cc4)cs3)CS[C@H]12)c1nsc(NP(=O)(O)O)n1 | 2.56 | 0.685 | 4.29 | -3.93 | -5.35
40 | Cc1cc2c(s1)Nc1ccccc1N=C2N1CCN(C)CC1 [Olanzapine] | 26.1 | -4.9 | 8.52 | -8.45 | 4.38
41 | c1cc(CN2CCCNCCNCCCNCC2)ccc1CN1CCCNCCNCCCNCC1 [Plerixafor (hydrochloride hydrate)] | 11.6 | -7.66 | -16 | -5.73 | -15.1
42 | CCc1nn(CCCN2CCN(c3cccc(Cl)c3)CC2)c(=O)n1CCOc1ccccc1 [Nefazodone (hydrochloride)] | 9.32 | -3.06 | 29.1 | -9.41 | -10.9
43 | CCC[C@H](N[C@@H](C)C(=O)N1[C@H](C(=O)O)C[C@@H]2CCCC[C@@H]21)C(=O)OCC [Perindopril] | 1.68 | 3.45 | 15 | -4.9 | 1.2
44 | COc1cc2nc(N(C)CCCNC(=O)C3CCCO3)nc(N)c2cc1OC (stereo not given) [Alfuzosin (hydrochloride)] | 9.01 | 2.43 | 5.63 | -6.84 | 1.55
45 | CC[C@]1(O)C[C@H]2CN(CCc3c([nH]c4ccccc34)[C@@](C(=O)OC)(c3cc4c(cc3OC)N(C=O)[C@H]3[C@@](O)(C(=O)OC)[C@H](OC(C)=O)[C@]5(CC)C=CCN6CC[C@]43[C@@H]65)C2)C1 [Vincristine (sulfate)] | 3.18 | 3.21 | -4.31 | -2.03 | 1.46
